Reference: PubChem BioAssay AID1259376 (The Scripps Research Institute Molecular Screening Center, 2018)
The whole screen tested about 4,700 compounds, of which about 360 (7.7%) were called active. Not all results are given here. A number with no mark means an inactive call.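 How the source made its calls: active means inhibition above a cutoff derived from the DMSO control wells (cut at about 30% in these data); inactive means the rest.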

experiment: bead signal artefacts at single dose – biochemical, AlphaScreen, triplicate, counter-screen for MITF inhibitor project (AID 1259376); conditions: LysRS AlphaScreen counterscreen, signal interference, at 2.6 µM, active compounds read high

Row | SMILES | inhibition
1 | COc1ccc(C(=O)NCCN2CCN(c3nc4c(C)c(C)ccc4s3)CC2)cc1 | -2.39%
2 | CN(CCc1ccccn1)Cc1cccnc1 | 22.1%
3 | CN(C)CC(C)(C)CNCc1nnc(-c2ccccc2)o1 | -0.68%
4 | COc1ccc(-c2nc(Nc3cc(OC)c(OC)c(OC)c3)c3[nH]cnc3n2)cc1 | 16.5%
5 | COc1cccc(-c2ncnn2-c2sc3c(c2C#N)CCCCC3)c1 | 17.1%
6 | O=[N+]([O-])c1ccccc1S(=O)(=O)N1CCN(C2Cc3ccccc3C2)CC1 | 15%
7 | O=C(Cc1cccs1)N/N=C\C=C\c1ccco1 | -6.28%
8 | COc1cccc(OC)c1C(=O)N1CCN(Cc2ccccc2F)CC1 | 20.4%
9 | c1cncc(CCNc2ccc3ncc(-c4cc5ccccc5o4)n3n2)c1 | 6.63%
10 | COC(=O)C1(C)NC(c2ccc(C)cc2)C2C(=O)N(c3ccc(F)cc3)C(=O)C21 (stereo not drawn) | 11.6%
11 | COc1cc(CN2CCN(C(=O)C(c3ccccc3)c3ccccc3)CC2)cc(OC)c1OC | 9.83%
12 | CC(=O)NS(=O)(=O)c1ccc(-c2ccc(C=C(C#N)C#N)o2)cc1 | 3.05%
13 | O=C(c1ccccc1)N1CCN(C2CCCC2)CC1 | -2.61%
14 | CCN(CC)C(=O)C1CCCN(Cc2cccc(Cl)c2)C1 (stereo not drawn) | 14.2%
15 | CC(C)CO/N=C1\C[C@@H](O)[C@@H](O)[C@@H]2[C@@H]3C(=O)N([C@@H](C)c4ccccc4)C(=O)[C@@H]3CC[C@@H]12 | -1.34%
16 | Cc1cc(S(=O)(=O)Nc2ccc3c(c2)OCCO3)ccc1-n1cnnn1 | 14%
17 | CCN(CC(=O)NCc1ccc(Cl)cc1)Cn1nnc2ccccc21 | -7.45%
18 | O=C1c2ccccc2C(O)N1Cc1ccccc1Cl (stereo not drawn) | 0.5%
19 | CC(c1ccccn1)N(CCN(C)C)C(=S)Nc1ccccc1F (stereo not drawn) | 100% (active)
20 | COc1ccc(CN2CCN(Cc3ccccc3C)CC2)c(OC)c1OC | -1.44%
21 | CCN1CCN(CCCCOc2ccccc2F)CC1 | 6.82%
22 | c1cc2c(cc1CN1CCN(C3CCCC3)CC1)OCO2 | 2.1%
23 | COCCCN1C(=O)c2cccc3c(C(=O)c4ccccc4)ccc(c23)C1=O | 12.9%

Row | SMILES | inhibition
24 | CN(CCC(=O)O)Cc1cccc(Cl)c1 | -6.2%
25 | CCOc1ccccc1N1CCN(Cc2cc(OC)c(O)c([N+](=O)[O-])c2)CC1 | 16.9%
26 | COc1cc(N2CCOCC2)ccc1Nc1cc(Nc2ccccc2-n2cccn2)c(C(F)(F)F)cn1 | 8.51%
27 | COc1ccc(CN2CCN(Cc3cccc(Br)c3)CC2)c(OC)c1 | 22.2%
28 | CCCCCCOC(=O)c1cc(C(=O)OCCCCCC)c(C)nc1C | -5.97%
29 | Fc1cccc(CN2CCN(C3CCC(c4ccccc4)CC3)CC2)c1 (stereo not drawn) | 21.8%
30 | COc1ccc(OCCCC(=O)Oc2ccc(OC)cc2)cc1 | 3.96%
31 | Cc1nc(NC2CC2)cc(-c2ccc(F)cc2)n1 | 14.2%
32 | COc1cccc(CN2CCN(C(=O)c3ccccc3F)CC2)c1 | -7%
33 | Cc1nc(NC(=O)c2cc(Br)ccc2Cl)sc1C | 12.2%
34 | Cc1n[nH]c(=O)nc1N/N=C/c1cccs1 | 100% (active)
35 | Cc1cccc(OCCN2CCNCC2)c1C | -1.28%
36 | O=C(OCCN1CCOCC1)c1c(Cl)nc2sccn12 | 10.9%
37 | COc1cc(CN2CCN(Cc3cc(OC)c(OC)cc3OC)CC2)cc(OC)c1 | -0.77%
38 | c1ccc(CCCCNc2nccc(Nc3ccncn3)n2)cc1 | 9.16%
39 | Cc1nc2sc(C(c3ccccc3Cl)N3CCC4(CC3)OCCO4)c(O)n2n1 (stereo not drawn) | 13.3%
40 | C=CCNC(=O)c1sc(=S)n(CC)c1N | -4.06%
41 | Cc1cc(C(C)(C)C)ccc1OCCN1CCNCC1 | -9.28%
42 | COc1ccc(COCC(O)CNCC(C)(C)CN(C)C)cc1OC (stereo not drawn) | 3.11%
43 | O=C(c1cccs1)N1CCC(N2CCN(Cc3ccccc3)CC2)CC1 | -5.37%
44 | CCOc1ccc(OCCCCNCCO)cc1 | 15.9%
45 | N#Cc1nc(COc2cccc(Cl)c2)oc1NCCCn1ccnc1 | 65.7% (active)
46 | COc1cc(OC)c(OC)cc1CN1CCN(Cc2ccc(F)cc2)CC1 | -4.28%

Row | SMILES | inhibition
47 | COc1cccc(CN2CCC(C(=O)NCCc3ccccc3)CC2)c1 | 13.6%
48 | O=C(NN1C(=O)c2ccccc2C1=O)c1cccc(F)c1 | -4.68%
49 | COc1cc(Nc2ncnc3c2nc(N2CCOCC2)n3C(C)C)cc(OC)c1OC | 13.7%
50 | CCNc1nc(NCC)nc(C(=O)O)n1 | 77% (active)
51 | NC(=O)COC(=O)/C=C/c1ccc(I)o1 | 16.2%
52 | COc1ccc(CN2CCN(Cc3cc(OC)ccc3OC)CC2)cc1 | -1.01%
53 | Cc1cc(NC(=O)/C=C/C(=O)N(CC(=O)NC2CCCC2)c2ccc(F)cc2)no1 | 10.1%
54 | O=[N+]([O-])c1ccccc1CN1CCN(Cc2ccccc2C(F)(F)F)CC1 | 9.98%
55 | N#Cc1ccc(OCC(=O)Nc2nc(-c3ccccn3)cs2)cc1 | 100% (active)
56 | COc1ccc(C(=O)COC(=O)CNS(=O)(=O)/C=C/c2ccc(C)cc2)cc1OC | 5.32%
57 | COc1ccc(CN2CCCC(C(=O)N3CCCCC3)C2)cc1 (stereo not drawn) | -1.29%
58 | COc1ccc2c(c1)CC(C(=O)Nc1ccc(-c3cn[nH]c3)cc1OCC(N)=O)CO2 (stereo not drawn) | 16.5%
59 | C1=CC2CC1CC2CN1CCN(Cc2c[nH]c3ccccc23)CC1 (stereo not drawn) | 2.75%
60 | NS(=O)(=O)c1cccc(NC(=O)COc2ncnc3sc(-c4ccccc4)cc23)c1 | 20.8%
61 | COc1ccc(OC)c(CN2CCN(Cc3ccc(Cl)cc3)CC2)c1 | 15.1%
62 | COc1cc(CN2CCN(Cc3ccco3)CC2)c([N+](=O)[O-])cc1OC | 13%
63 | CCCCCOc1ccc(OC(=O)c2ccc(-c3ccc(CCC)cn3)cc2)cc1 | 9.51%
64 | CCCS(=O)(=O)N1CCN(Cc2ccccc2Br)CC1 | 13.6%
65 | CCc1ccc(OCCCCn2ccnc2)cc1 | 0.71%
66 | N#Cc1ccc(/C=N/NC(=O)c2cc([N+](=O)[O-])cc([N+](=O)[O-])c2)cc1 | -2.55%
67 | CCN(C(=O)Cc1nc(N)n[nH]1)C1(C(=O)Nc2ccccc2)CCCCC1 | 100% (active)
68 | O=C(O)CCCCCNC(=O)/C(=C\c1ccco1)NC(=O)c1ccccc1 | -2.96%
69 | Nc1ccc(S(=O)(=O)O)c2cc(S(=O)(=O)O)cc(O)c12 | 38.9% (active)

Row | SMILES | inhibition
70 | Cc1cccc(CSc2n[nH]c(=O)[nH]c2=O)c1 | -7.01%
71 | C=CCn1c(SCC(=O)Nc2nc3ccccc3s2)nc(O)cc1=O | -1.43%
72 | COc1ccc(OC)c(CN2CCN(Cc3ccccc3OC)CC2)c1 | 18.2%
73 | O=C(O)CCCCC1SCC2NC(=O)NC21O (stereo not drawn) | 98.9% (active)
74 | COc1ccc(OCCn2ccnc2C)cc1 | -3.46%
75 | CCN1CCN(CC(=O)N/N=C/c2cccc(Cl)c2)CC1 | 3.65%
76 | CC(=O)N1CCN(C(=O)c2ccc(N3CC4CC(C3)c3cccc(=O)n3C4)c(NC(=O)c3cccnc3)c2)CC1 (stereo not drawn) | -7.87%
77 | Cc1ccc(NC(=O)COC(=O)CCC(=O)Nc2sc3c(c2C(N)=O)CCC3)cc1F | 6.94%
78 | CS(=O)(=O)N1CCN(Cc2cccc(Cl)c2)CC1 | -4.82%
79 | COc1ccc(C(=O)N2CCN(Cc3ccccc3C(F)(F)F)CC2)cc1OC | 20.4%
80 | CC(=O)c1ccc(NC(=O)C(C)NCc2ccc(C)cc2)cc1 (stereo not drawn) | 15.9%
81 | CC1CCCC(N2CCN(Cc3ccccc3Cl)CC2)C1 (stereo not drawn) | -7.94%
82 | CC1(C)CC(=O)C2=C(C1)Nc1ccccc1N(C(=O)Cc1ccccc1)C2c1ccc(-c2ccc([N+](=O)[O-])cc2)o1 (stereo not drawn) | 15%
83 | Clc1cccc(CN2CCN(C3CCCC3)CC2)c1 | 9.81%
84 | CC(C)(C)NCCOCCOc1ccc(Cl)c(Cl)c1 | 9.65%
85 | CN1CCN(CCOCCOc2ccccc2Cl)CC1 | 11.5%
86 | Cn1c(=NC(=O)COc2ccccc2)sc2cc(S(C)(=O)=O)ccc21 | 12.4%
87 | CSc1ccc(CN2CCN(S(=O)(=O)c3ccc([N+](=O)[O-])cc3)CC2)cc1 | 30% (active)
88 | COc1cc(CN2CCN(Cc3ccccc3Cl)CC2)cc(OC)c1OC | 13%
89 | Cc1ccc(C(C)C)c(OCC#CCN2CCNCC2)c1 | 14.9%
90 | COc1cccc(C(=O)N2CCN(Cc3cc(OC)c(OC)cc3OC)CC2)c1 | 7.33%
91 | CCN1CCN(CCCOc2ccc(C(C)=O)cc2OC)CC1 | 19.6%
92 | c1ccc(-n2cc(CN3CCOCC3)c(-c3ccc4c(c3)OCCO4)n2)cc1 | 10%

Row | SMILES | inhibition
93 | O=C(Nc1ccc(-c2ccncc2)c(C(F)(F)F)c1)C1COc2ccccc2O1 (stereo not drawn) | 5.92%
94 | CCCS(=O)(=O)N1CCN(C(C)C)CC1 | 9.53%
95 | CCCn1c(C)cc(-c2csc(NC(=O)Cc3ccsc3)n2)c1C | 12%
96 | CCc1cccc(OCCOCCn2ccnc2)c1 | -2.1%
97 | CCN(Cc1ccccc1)Cc1ccc([N+](=O)[O-])cc1 | -3.54%
98 | O=c1c2ccccc2ncn1CCCCOc1ccccc1F | 7.91%
99 | O=S(=O)(c1ccc(F)cc1)N1CCN(Cc2ccccc2C(F)(F)F)CC1 | 12.8%
100 | COc1cccc(OC)c1C(=O)N1CCN(Cc2cccnc2)CC1 | 14.3%
101 | COc1ccc(C(CNCc2cc(=O)oc3cc4c(cc23)CCC4)N2CCOCC2)cc1 (stereo not drawn) | 13%
102 | O=C(CN1CCN(CC(=O)c2ccco2)CC1)Nc1ccc(Cl)c(Cl)c1 | 10.6%
103 | CCN1CCN(CCOc2ccc(-c3ccccc3)cc2)CC1 | 9.15%
104 | Cc1ccc(CN2CCN(Cc3ccncc3)CC2)cc1 | 16.6%
105 | COc1cc(CN2CCN(Cc3ccc(OC)c(OC)c3)CC2)cc(OC)c1 | 1.7%
106 | CCCS(=O)(=O)N1CCN(Cc2cccc(Cl)c2)CC1 | 13.1%
107 | CCN(CC)CC(=O)Nc1c2c(nc3ccccc13)N(c1cccc(C)c1)CC2 | 1.32%
108 | COc1ccc(CN2CCN(Cc3cccnc3)CC2)cc1OCc1ccccc1 | 10.3%
109 | CN1CCC(N2CCN(c3ccccc3Cl)CC2)CC1 | 14.1%
110 | CC(C)c1ccc(C2/C(=C(/O)c3ccccc3)C(=O)C(=O)N2CCN(C)C)cc1 (stereo not drawn) | 15.2%
111 | Cc1cccnc1NC(=O)CSc1nnc(COc2ccc(C(C)C)cc2)n1C | 9.54%
112 | c1cc2c(cc1CNc1nc(Nc3ccc(N4CCOCC4)cc3)c3ncn(C4CCCCC4)c3n1)OCO2 | -14.4%
113 | Cc1ccc(OCCCCNCCN2CCOCC2)c(Br)c1 | 13.8%
